# PubChem BioAssay (NCATS)
# Inconclusive results are not listed. Active and inactive are the calls of the source. Calls come from the whole dose curve; as a rule, active = well fitted inhibition curve with a large enough effect; inconclusive = small, poorly fitted or top-dose-only effect; inactive = flat fitted curve, though single readings scatter.
# System: CRL-7250
# Experiment: qHTS assay to identify novel small-molecules to repurpose for Merkel cell carcinoma treatment (AID 1296009); note: nearly all actives have a fitted effect of over 60% in size
# Details: MCC and control cell lines, CellTiter-Glo viability, 72 h; at 44.8 µM (top of the series) unless noted
# Method in brief: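 Cells were incubated with compound for 72 hr at 37 degree celsius before CellTiter-Glo addition. Luminescence was normalized with no-cell wells as full cytotoxicity and DMSO as baseline.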
row,SMILES,outcome
1,C1CCN2C[C@@H]3C[C@@H](CN4CCCC[C@@H]34)[C@H]2C1,inactive
2,N/C(=N\N=C\c1ccc(Cl)cc1)N/N=C/c1ccc(Cl)cc1,inactive
3,CN(C)C(=O)Oc1cccc([N+](C)(C)C)c1,inactive
4,Cc1[nH]c(C)c(Cl)c(=O)c1Cl,inactive [at 17.4 µM]
5,Cl/C(=C\n1cncn1)c1ccc(Cl)cc1Cl,inactive
6,CC1(C)CO[C@@H](CC(=O)O)CN1,inactive
7,Cn1cnc2c1c(=O)[nH]c(=O)n2C,inactive
8,CN(C)CCOc1ccccc1Cc1ccccc1,inactive
9,Cc1cc(CC(=O)O)n(C)c1C(=O)c1ccc(Cl)cc1,inactive
10,N[C@H](C(=O)O)[C@@H](O)c1ccc(O)c(O)c1,inactive
11,OC(C#CCN1CCCC1)(c1ccccc1)c1ccccc1,inactive
12,COc1ccccc1OC(=O)Oc1ccccc1OC,inactive
13,Clc1ccc(Cn2c(CN3CCCC3)nc3ccccc32)cc1,inactive
14,Cc1c(C(=O)NN2CCCCC2)nn(-c2ccc(Cl)cc2Cl)c1-c1ccc(Cl)cc1,inactive
15,Cn1cc(C(=O)[C@@H]2CCc3nc[nH]c3C2)c2ccccc21,inactive
16,O=C(O)Cn1c(C(=O)Nc2nc(-c3ccccc3Cl)cs2)cc2ccccc21,inactive
17,COc1ccc2c(c1)c(CC(=O)O)c(C)n2C(=O)c1ccc(Cl)cc1,inactive
18,O=S1(=O)OC(c2ccc(O)cc2)(c2ccc(O)cc2)c2ccccc21,inactive
19,CN1[C@@H]2CC[C@H]1CC(OC(=O)c1c[nH]c3ccccc13)C2 (stereo partly specified),inactive
20,Cc1cccc(CN2CCN(C(c3ccccc3)c3ccc(Cl)cc3)CC2)c1 (stereo unspecified),inactive
21,O=C(O)Cc1ccc2c(c1)C(=O)c1ccccc1CO2,inactive
